Data on one compound can be found in ChEMBL document CHEMBL2218924, “A broad activity screen in support of a chemogenomic map for kinase signalling research and drug discovery” (Biochem J, 2013).

The target of assay [1] is Tyrosine-protein kinase SYK (Homo sapiens) (UniProt P43405). The settings on record: at 10 µM.
The target of assay [2] is T1, Mitogen-activated protein kinase kinase kinase 7 (Homo sapiens) (UniProt O43318).
T1 sequence (whole entry): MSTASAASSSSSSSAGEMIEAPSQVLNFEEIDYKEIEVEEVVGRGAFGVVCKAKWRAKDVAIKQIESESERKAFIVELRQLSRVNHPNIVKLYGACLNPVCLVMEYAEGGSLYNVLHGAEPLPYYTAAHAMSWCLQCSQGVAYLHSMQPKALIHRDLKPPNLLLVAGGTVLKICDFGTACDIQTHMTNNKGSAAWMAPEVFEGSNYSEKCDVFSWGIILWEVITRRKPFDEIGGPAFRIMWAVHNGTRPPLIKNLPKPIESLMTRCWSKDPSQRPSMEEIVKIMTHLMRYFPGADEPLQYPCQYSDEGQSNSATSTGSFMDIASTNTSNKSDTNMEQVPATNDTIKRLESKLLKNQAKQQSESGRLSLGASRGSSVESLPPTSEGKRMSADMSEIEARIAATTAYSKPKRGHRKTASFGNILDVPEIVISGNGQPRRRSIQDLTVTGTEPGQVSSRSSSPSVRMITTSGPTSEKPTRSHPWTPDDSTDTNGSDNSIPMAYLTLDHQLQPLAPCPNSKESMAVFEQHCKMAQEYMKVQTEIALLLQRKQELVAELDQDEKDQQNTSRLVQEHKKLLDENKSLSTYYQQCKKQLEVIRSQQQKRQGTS
Particulars: at 1 µM.

In assay [3] the target is T1, Mitogen-activated protein kinase kinase kinase 7 (Homo sapiens). The settings on record: at 10 µM.
Assay [4] concerns the target T2, Serine/threonine-protein kinase TAO1 (Homo sapiens) (UniProt Q7L7X3).
T2 sequence (whole entry): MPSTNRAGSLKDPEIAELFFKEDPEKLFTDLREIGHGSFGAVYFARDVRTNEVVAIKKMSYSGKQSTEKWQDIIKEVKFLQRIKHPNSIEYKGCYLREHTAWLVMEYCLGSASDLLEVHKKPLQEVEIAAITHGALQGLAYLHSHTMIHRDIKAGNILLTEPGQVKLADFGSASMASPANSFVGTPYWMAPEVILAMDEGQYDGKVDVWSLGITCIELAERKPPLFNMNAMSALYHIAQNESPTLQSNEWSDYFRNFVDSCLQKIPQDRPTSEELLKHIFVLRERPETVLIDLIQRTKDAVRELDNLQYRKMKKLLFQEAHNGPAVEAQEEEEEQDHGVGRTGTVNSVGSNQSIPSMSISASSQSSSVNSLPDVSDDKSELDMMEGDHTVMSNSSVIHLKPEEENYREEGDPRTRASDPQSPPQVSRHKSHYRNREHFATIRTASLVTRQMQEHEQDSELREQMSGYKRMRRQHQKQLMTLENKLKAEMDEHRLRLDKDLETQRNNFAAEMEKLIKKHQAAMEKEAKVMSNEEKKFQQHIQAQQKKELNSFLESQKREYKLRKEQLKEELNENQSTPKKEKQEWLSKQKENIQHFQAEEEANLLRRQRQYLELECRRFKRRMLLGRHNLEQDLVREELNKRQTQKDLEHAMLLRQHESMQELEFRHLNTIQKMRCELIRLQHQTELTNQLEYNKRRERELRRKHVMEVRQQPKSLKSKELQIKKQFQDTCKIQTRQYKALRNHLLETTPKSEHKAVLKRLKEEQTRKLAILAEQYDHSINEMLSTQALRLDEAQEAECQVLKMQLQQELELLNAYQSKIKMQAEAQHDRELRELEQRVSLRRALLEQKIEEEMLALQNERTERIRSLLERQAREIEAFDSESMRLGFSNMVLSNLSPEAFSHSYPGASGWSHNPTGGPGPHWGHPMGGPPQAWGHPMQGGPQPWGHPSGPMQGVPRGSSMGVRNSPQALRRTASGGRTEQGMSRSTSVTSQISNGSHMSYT
Particulars: at 1 µM.

Assay [5] concerns the target T2, Serine/threonine-protein kinase TAO1 (Homo sapiens). Particulars: at 10 µM.
Assay [6] has as its target T3, Serine/threonine-protein kinase TAO2 (Homo sapiens) (UniProt Q9UL54).
T3 sequence (whole entry): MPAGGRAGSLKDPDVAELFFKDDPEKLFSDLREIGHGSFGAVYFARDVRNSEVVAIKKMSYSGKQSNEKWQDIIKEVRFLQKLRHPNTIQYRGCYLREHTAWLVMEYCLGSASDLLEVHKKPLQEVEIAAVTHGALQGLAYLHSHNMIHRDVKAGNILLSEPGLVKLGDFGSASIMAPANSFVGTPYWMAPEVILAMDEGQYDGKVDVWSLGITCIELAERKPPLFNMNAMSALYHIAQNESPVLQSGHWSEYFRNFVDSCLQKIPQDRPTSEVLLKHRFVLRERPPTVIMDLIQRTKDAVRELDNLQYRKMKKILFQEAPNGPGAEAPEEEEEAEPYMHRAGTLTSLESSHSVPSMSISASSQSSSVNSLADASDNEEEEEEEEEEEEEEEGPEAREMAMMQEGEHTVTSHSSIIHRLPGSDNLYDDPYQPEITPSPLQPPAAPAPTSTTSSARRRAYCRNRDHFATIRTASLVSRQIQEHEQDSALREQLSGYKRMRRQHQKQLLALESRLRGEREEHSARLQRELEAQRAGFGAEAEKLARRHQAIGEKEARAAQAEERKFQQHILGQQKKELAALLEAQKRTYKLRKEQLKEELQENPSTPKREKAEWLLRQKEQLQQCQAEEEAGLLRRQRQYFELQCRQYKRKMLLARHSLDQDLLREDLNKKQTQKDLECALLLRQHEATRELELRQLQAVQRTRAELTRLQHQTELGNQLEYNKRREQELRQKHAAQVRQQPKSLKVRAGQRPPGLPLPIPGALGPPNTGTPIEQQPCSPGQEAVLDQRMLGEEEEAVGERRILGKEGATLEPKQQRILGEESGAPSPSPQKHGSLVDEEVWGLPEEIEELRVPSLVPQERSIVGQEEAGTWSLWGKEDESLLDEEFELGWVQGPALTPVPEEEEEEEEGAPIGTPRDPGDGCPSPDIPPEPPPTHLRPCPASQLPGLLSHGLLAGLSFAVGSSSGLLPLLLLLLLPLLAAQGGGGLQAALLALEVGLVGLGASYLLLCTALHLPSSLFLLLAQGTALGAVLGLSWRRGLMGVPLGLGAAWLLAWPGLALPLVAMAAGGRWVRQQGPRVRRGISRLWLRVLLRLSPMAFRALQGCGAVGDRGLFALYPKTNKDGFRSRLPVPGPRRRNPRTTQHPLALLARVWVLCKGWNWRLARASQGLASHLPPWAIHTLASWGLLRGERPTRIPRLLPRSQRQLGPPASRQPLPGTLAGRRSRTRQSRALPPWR
Particulars: at 1 µM.

The target in assay [7] is T3, Serine/threonine-protein kinase TAO2 (Homo sapiens). The settings on record: at 10 µM.
Assay [8] concerns the target T4, Serine/threonine-protein kinase TAO3 (Homo sapiens) (UniProt Q9H2K8).
T4 sequence (whole entry): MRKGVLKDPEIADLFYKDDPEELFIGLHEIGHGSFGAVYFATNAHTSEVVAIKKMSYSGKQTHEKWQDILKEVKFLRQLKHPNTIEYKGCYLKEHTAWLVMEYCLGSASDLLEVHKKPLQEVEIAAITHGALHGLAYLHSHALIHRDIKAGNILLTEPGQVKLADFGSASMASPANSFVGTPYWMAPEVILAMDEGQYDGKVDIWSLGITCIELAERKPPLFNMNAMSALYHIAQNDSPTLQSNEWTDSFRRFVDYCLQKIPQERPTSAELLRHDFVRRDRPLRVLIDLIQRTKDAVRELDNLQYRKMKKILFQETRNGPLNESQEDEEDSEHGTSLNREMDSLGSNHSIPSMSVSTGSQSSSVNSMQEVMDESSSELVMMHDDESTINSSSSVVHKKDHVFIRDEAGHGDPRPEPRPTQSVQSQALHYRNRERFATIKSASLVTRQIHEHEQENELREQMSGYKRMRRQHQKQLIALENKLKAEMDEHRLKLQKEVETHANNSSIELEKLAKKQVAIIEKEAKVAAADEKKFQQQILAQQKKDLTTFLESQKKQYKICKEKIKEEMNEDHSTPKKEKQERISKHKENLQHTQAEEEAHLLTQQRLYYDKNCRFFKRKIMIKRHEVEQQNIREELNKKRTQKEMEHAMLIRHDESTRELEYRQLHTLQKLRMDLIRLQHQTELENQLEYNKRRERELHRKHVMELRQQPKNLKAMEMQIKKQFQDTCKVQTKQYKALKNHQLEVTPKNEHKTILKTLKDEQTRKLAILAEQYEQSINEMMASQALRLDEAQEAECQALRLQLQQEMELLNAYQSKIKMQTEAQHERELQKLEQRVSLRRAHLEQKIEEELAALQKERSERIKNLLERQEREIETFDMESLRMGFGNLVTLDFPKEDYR
Particulars: at 1 µM.

Assay [9] has as its target T4, Serine/threonine-protein kinase TAO3 (Homo sapiens). The settings on record: at 10 µM.
The target of assay [10] is T5, Serine/threonine-protein kinase TBK1 (Homo sapiens) (UniProt Q9UHD2).
T5 sequence (whole entry): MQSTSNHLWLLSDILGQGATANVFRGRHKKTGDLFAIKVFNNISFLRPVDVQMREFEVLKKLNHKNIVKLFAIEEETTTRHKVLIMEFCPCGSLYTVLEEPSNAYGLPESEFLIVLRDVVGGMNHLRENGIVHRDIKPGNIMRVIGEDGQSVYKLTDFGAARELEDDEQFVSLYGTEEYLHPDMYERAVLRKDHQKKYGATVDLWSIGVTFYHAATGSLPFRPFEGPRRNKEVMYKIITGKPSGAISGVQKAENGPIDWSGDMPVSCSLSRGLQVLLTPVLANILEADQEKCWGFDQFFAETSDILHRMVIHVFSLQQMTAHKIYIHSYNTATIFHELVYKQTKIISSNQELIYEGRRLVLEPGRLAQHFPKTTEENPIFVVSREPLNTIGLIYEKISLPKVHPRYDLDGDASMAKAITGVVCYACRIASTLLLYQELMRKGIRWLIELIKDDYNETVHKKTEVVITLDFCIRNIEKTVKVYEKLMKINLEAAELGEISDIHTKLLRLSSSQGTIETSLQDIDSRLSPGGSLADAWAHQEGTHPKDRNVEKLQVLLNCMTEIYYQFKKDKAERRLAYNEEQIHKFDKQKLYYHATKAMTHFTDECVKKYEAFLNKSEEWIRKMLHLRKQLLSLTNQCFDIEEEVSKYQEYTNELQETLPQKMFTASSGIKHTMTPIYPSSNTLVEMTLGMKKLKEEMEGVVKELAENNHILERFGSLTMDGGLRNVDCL
Particulars: at 1 µM.

For `COc1cc2ncnc(Nc3ccc(Oc4ccccc4)cc3)c2cc1OC`, the residual activity amounted to 111% in assay [1]; 96% in assay [2]; 95% in assay [3]; 106% in assay [4]; 92% in assay [5]; 110% in [6]. In addition, the residual activity in assay [7] turned out to be 106%; in [8], 103%; in [9], 91%; in assay [10] it was 72%.
